In all, about 190,000 compounds went through this assay and about 1,300 (0.68%) were called active. Rule as the data show it: active = inhibition above about 50%; inactive = the rest. The list comes from a sample in which actives are over-represented; it also holds similar structures and randomly drawn compounds.
Biological target: Mannose-6-phosphate isomerase (Homo sapiens) (UniProt P34949)
Experiment: human PMI inhibitors, high substrate, primary screen, biochemical, fluorescence intensity, high mannose 6-phosphate (AID 1220)
Details: recombinant PMI enzyme, coupled fluorescence intensity; at 20 µM; hits give high values

Chain of Mannose-6-phosphate isomerase (Homo sapiens) (P34949 whole entry, looked up): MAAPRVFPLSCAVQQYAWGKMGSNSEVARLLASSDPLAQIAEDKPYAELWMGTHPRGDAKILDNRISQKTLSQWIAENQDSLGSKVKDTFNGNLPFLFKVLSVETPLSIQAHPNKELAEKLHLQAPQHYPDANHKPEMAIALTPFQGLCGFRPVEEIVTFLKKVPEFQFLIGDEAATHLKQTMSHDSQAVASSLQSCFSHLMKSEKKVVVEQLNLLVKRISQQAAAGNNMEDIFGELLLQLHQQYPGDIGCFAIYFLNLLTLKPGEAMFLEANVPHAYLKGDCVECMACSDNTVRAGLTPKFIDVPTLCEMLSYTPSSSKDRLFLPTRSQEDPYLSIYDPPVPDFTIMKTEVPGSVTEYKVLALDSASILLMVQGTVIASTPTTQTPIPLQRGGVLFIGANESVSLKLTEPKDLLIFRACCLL

Row | SMILES | inhibition
1 | COc1ccc2[nH]c(=O)c(CN(C(=O)C3CCCO3)c3ccc(C)cc3)cc2c1 (configuration not stated) | 50% (active)
2 | CC(C)C(OC(=O)c1cccs1)C(=O)NCc1ccco1 (configuration not stated) | 1.8% (inactive)
3 | O=C(CN1CCN(C(=O)N2CCCCC2)CC1)Nc1ccc(F)cc1 | 6.5% (inactive)
4 | Clc1ccc(-c2ccc(/C=N/Nc3cc(N4CCOCC4)nc(N4CCOCC4)n3)o2)cc1 | 54.5% (active)
5 | CN(C)S(=O)(=O)c1cccc(NC(=S)Nc2cc(Cl)cc(Cl)c2)c1 | -6.4% (inactive)
6 | CC(C)CNC(=O)COC(=O)c1cc(S(=O)(=O)N(C)C)ccc1N1CCCC1 | 4.7% (inactive)
7 | COc1ccc(CNn2c(-c3cccs3)nc3ccccc3c2=O)cc1OC | 8% (inactive)
8 | Cc1ccc2cccc(OC(=O)c3ccc4c(c3)OCCO4)c2n1 | 54% (active)
9 | N/C(=N\OS(=O)(=O)c1ccccc1)c1ccccn1 | -4.5% (inactive)
10 | Nc1c(O)ccc2c1C(=O)c1ccccc1C2=O | 5.1% (inactive)
11 | CC(C)(Cl)C1Cc2cc3ccc(=O)oc3cc2O1 (configuration not stated) | -9.9% (inactive)
12 | CCN(CC(=O)Nc1cccc(C(C)=O)c1)S(=O)(=O)c1ccc(C)cc1 | -6.4% (inactive)
13 | Cc1cccc(C)c1OCC(=O)N/N=C/c1cc2c(cc1[N+](=O)[O-])OCO2 | -72.5% (inactive)
14 | CC(C)CC(=O)OCc1cn(-c2ccccc2)nn1 | -8.7% (inactive)
15 | CN=C(Nc1cccc(OC)c1)SC1CC(=O)N(c2ccc(C(=O)O)cc2)C1=O (configuration not stated) | 8.7% (inactive)
16 | O=[N+]([O-])c1ccc(O)c(C=Nc2ccc3nc(-c4ccccc4)[nH]c3c2)c1 | 8.2% (inactive)
17 | O=C(NCCN1CCOCC1)c1cc2cc(Br)ccc2oc1=O | 9.2% (inactive)
18 | Cc1cccc(C(c2c(C)nn(-c3ccccc3)c2N)c2c(C)nn(-c3ccccc3)c2N)c1 | 16.3% (inactive)
19 | Cc1ccc(NC(=O)c2cc(C)n(-c3ccccc3)c2C)cc1 | 9.3% (inactive)
20 | CCCCCN1C=CC(=C2C(=O)c3ccccc3C2=O)C=C1 | -2.8% (inactive)
21 | S=C(Nc1ccc(Cl)cc1)Nc1cccc2cnccc12 | 12.2% (inactive)
22 | CCCN1CCCc2cc(CN)ccc21 | 50.4% (active)
23 | CC1CN(C(NC(=O)c2ccccc2)C(Cl)(Cl)Cl)CC(C)O1 (configuration not stated) | -6.4% (inactive)
24 | CC(/C=C1\SC(=S)N(NC(=O)c2ccc(O)cc2)C1=O)=C\c1ccccc1 | 23.4% (inactive)
25 | CC(=O)c1cc2c(cc1N/C(=N/S(=O)(=O)c1ccc(C)cc1)c1ccc(Cl)cc1)OCO2 | 7.7% (inactive)

Row | SMILES | inhibition
26 | CC(C)(C)[C@H]1C=C(C(=O)N2CCN(Cc3ccc4c(c3)OCO4)CC2)O[C@@H](OCc2ccc(CO)cc2)C1 | 2.7% (inactive)
27 | CCOc1cc(/C=N/NC(=O)COc2ccc(Cl)cc2)ccc1OS(=O)(=O)c1ccccc1 | -94.4% (inactive)
28 | Oc1cc2c(cc1C(c1ccc(Br)cc1)N1CCCC1)OCO2 (configuration not stated) | 68.1% (active)
29 | CC(=O)N/N=C/c1c(C)[nH]n(-c2ccccc2)c1=O | 7.9% (inactive)
30 | COc1ccc(C(=O)CN(Cc2ccccc2)C2=NCCS2)cc1 | -4.2% (inactive)
31 | CC(=O)Nc1cc(C(C)C)c(O)c(C(C)C)c1 | 6.7% (inactive)
32 | COc1cc(CN2CCN(Cc3ccc([N+](=O)[O-])cc3)CC2)c([N+](=O)[O-])cc1OC | 56.3% (active)
33 | CCn1cc([N+](=O)[O-])c(C(=O)NCc2ccc(Cl)cc2)n1 | -5% (inactive)
34 | Cc1ccc(-c2nc(C)sc2CC(=O)OCC(=O)Nc2cccc([N+](=O)[O-])c2)cc1 | -5.6% (inactive)
35 | Cc1nc2ccc(NC(=O)c3cc(S(=O)(=O)N4CCOCC4)ccc3C)cc2s1 | 5.6% (inactive)
36 | COc1ccc(N)cc1-n1cnnn1 | -5.6% (inactive)
37 | CCOC(=O)c1c(-c2ccc(C)o2)csc1N | 51.6% (active)
38 | C=CCn1c(NC(=O)c2ccccc2Cl)c(C#N)c2nc3ccccc3nc21 | 54.5% (active)
39 | COc1ccc(O[C@H]2C=C[C@@H](c3ccccc3)O[C@@H]2COC(=O)CC/C(C)=N/OC[C@@H](O)COCc2ccco2)cc1 | 19.3% (inactive)
40 | S=C(Nc1ccc2nc(-c3ccccn3)c(-c3ccccn3)nc2c1)N1CCOCC1 | -7.8% (inactive)
41 | CNC(=O)CSc1nc(N)c2c3c(sc2n1)CCC3 | 7.8% (inactive)
42 | CN(C)c1ccc(/C=N/O)cc1 | 44.3% (inactive)
43 | Nc1nnc(N2CCc3ccccc32)s1 | 6.2% (inactive)
44 | CCc1cccc(NC(=O)Cn2cc(C=O)c3ccccc32)c1 | -9.7% (inactive)
45 | CCN1C=CC2=C(C#N)C(N)C(C#N)(C#N)C(c3ccccc3C(F)(F)F)C2C1 (configuration not stated) | 5.1% (inactive)
46 | Cn1c(=O)[nH]c(=O)c2c1nc(SCCN1CCOCC1)n2Cc1ccccc1 | 6.9% (inactive)
47 | Cc1nn(-c2ccccc2)c(Cl)c1/C=N/NC(=O)c1cccnc1 | -3.1% (inactive)
48 | COC(=O)c1ccc(NC(=O)COc2ccc(C3C(C#N)=C(N)Oc4c3ccc3ccccc43)cc2OC)cc1 (configuration not stated) | 15.5% (inactive)
49 | Cc1cc(C)c2nc(N)sc2c1 | 7.6% (inactive)
50 | O=C(COC(=O)c1sc2cc(F)ccc2c1Cl)Nc1ncc(Cl)cc1Cl | 13.4% (inactive)

Row | SMILES | inhibition
51 | Cc1c(/C=N/Nc2ccc(F)cc2)c(O)n(C)c(=O)c1C#N | -7% (inactive)
52 | O=C(Nc1ccc(F)cc1)N1CCOCC1 | 1.9% (inactive)
53 | N#CCSc1nc2sc3c(c2c(=O)n1C1CCCCC1)CCCC3 | 52.4% (active)
54 | CCCCN(CCCC)C(=S)NC(=O)c1ccccc1Cl | 7.7% (inactive)
55 | CCc1ccc(-n2c(Cc3ccccc3)n[nH]c2=S)cc1 | 10.9% (inactive)
56 | COc1cc(NC(=O)C2=C(N3CCOCC3)/C(=C/c3ccc(Cl)cc3)CC2)cc(OC)c1OC | 23.9% (inactive)
57 | CCCC1C2CN(C(C)=O)CC=C2C(C#N)=C(N)C1(C#N)C#N (configuration not stated) | -10.2% (inactive)
58 | CC(=O)Nc1ccc2ccccc2c1 | 6.5% (inactive)
59 | Cc1cc(C)nc(NS(=O)(=O)c2ccc(NC(=O)C3COc4ccccc4O3)cc2)n1 (configuration not stated) | 54.1% (active)
60 | Cc1c(Br)c(=O)oc2c(Br)c(O)c(O)cc12 | -33.8% (inactive)
61 | COc1c(C)cccc1C(=O)NC(=S)Nc1ccc2c(c1)Cc1ccccc1-2 | 8.2% (inactive)
62 | O=c1c2c(-c3ccc([N+](=O)[O-])cc3)csc2nc2n1CCC2 | 28.9% (inactive)
63 | O=S(=O)(c1ccc(Br)cc1)N1CCN=C1SCc1cccnc1 | 0.3% (inactive)
64 | CCOC(=O)c1c(OCC)[nH]c2ccc(O)cc12 | -2.7% (inactive)
65 | S=C(Nc1ccc(Cl)cc1)Nc1ccc2cn[nH]c2c1 | 56.6% (active)
66 | Cc1ccccc1Nc1c([N+](=O)[O-])ccc2c1=NC1(CCCCC1)N=2 | 38.7% (inactive)
67 | COC(=O)CCSc1cc(NCCOC(C)=O)c([N+](=O)[O-])c2nonc12 | 43.1% (inactive)
68 | Cn1c(/C(C#N)=C/c2ccncc2)nc2ccccc21 | 30.7% (inactive)
69 | C=CCNC(=S)NNC(=O)c1cccn(Cc2ccc(Cl)cc2Cl)c1=O | -10.6% (inactive)
70 | COC(=O)c1ccc(CSc2nnc(-c3ccc4c(c3)OCO4)n2-c2ccccc2)o1 | -8.3% (inactive)
71 | N#CC1=C(N)N(c2ccccc2C#N)C2=C(C(=O)CCC2)C1c1ccsc1 (configuration not stated) | 19.7% (inactive)
72 | C(=N\Nc1ccccn1)/c1ccc(N2CCOCC2)cc1 | 23.5% (inactive)
73 | Cc1ccc(CN2CCCC(CO)(Cc3ccccc3C)C2)s1 (configuration not stated) | 13% (inactive)
74 | CCCC(=O)NC(c1ccc(OC)c(OC)c1)c1cc(Cl)c2cccnc2c1O (configuration not stated) | 48.4% (inactive)
75 | COc1cccc(C2CC(=O)N3CN(c4cccc(Cl)c4C)CSC3=C2C#N)c1OC (configuration not stated) | 0.2% (inactive)

Row | SMILES | inhibition
76 | CC1(C)CC(=O)C(C=Nc2ccc(O)cc2)=C(O)C1 | 21.8% (inactive)
77 | COC(=O)/C=c1/s/c(=C(\C#N)C(=O)NCc2ccco2)n(-c2ccccc2)c1=O | -5.5% (inactive)
78 | Cc1ccc(-n2cccc2/C=C2\C(=N)N3N=C(c4ccco4)SC3=NC2=O)cc1 | -16.6% (inactive)
79 | CCOc1ccc(NC(=O)CSc2n[nH]c(=O)n2-c2ccccc2)cc1 | 6.5% (inactive)
80 | CCOC(=O)c1c(NC(=O)CN2C(=O)c3ccccc3C2=O)sc(Cc2ccc3c(c2)OCO3)c1C | 51.5% (active)
81 | CCC(=O)NC1=C(NC(C)c2ccccc2)C(=O)c2ccccc2C1=O (configuration not stated) | -10.2% (inactive)
82 | COc1ccccc1NC(=O)c1ccc(-c2ccccc2[N+](=O)[O-])o1 | 52.9% (active)
83 | CCn1c(SCC(=O)N/N=C/c2cc(OC)c(O)c(OC)c2)nc2ccccc21 | -11% (inactive)
84 | O=S(=O)(c1ccc2c(c1)oc1ccccc12)N1CCOCC1 | 3.7% (inactive)
85 | Cc1nn(C)cc1C1C(C#N)=C(N)N(c2cccnc2)C2=C1C(=O)CCC2 (configuration not stated) | 28.3% (inactive)
86 | CCOC(=O)c1c(-c2ccc(C)o2)csc1NC(=O)COC(=O)c1cccs1 | 16.6% (inactive)
87 | Cc1ccc(/C=C2\C(=O)ON=C2c2ccccc2)o1 | 5.3% (inactive)
88 | O=C(NC(=S)Nc1cccc2ncccc12)c1cccs1 | 67.1% (active)
89 | Cc1cccc(NC2=C/C(=N/S(=O)(=O)c3cccs3)c3ccccc3C2=O)c1 | 56.8% (active)
90 | CCOC(=O)c1c(C)[nH]c2c1-c1ccccc1C(=O)C2=O | 62.9% (active)
91 | COc1cc(CN2CCN(c3ccc(C)cc3)CC2)cc([N+](=O)[O-])c1O | 10.7% (inactive)
92 | CCCC(=O)NC(c1ccccc1Cl)c1c(O)ccc2ccccc12 (configuration not stated) | 13.4% (inactive)
93 | O=S(=O)(NCc1ccc2c(c1)OCO2)c1cccc(S(=O)(=O)N2CCOCC2)c1 | 52.5% (active)
94 | COc1ccc(CNCc2ccco2)cc1OCc1ccccc1 | 10.6% (inactive)
95 | CCOC(=O)/C(=C/c1c(C)n(C)c2ccc([N+](=O)[O-])cc12)C(C)=O | 2.1% (inactive)
96 | CCOC(=O)Cc1csc(SCn2nnc3ccccc3c2=O)n1 | -0.1% (inactive)
97 | Cc1ccc(CN(c2ccc(C(=O)N3CCCC3)cc2)S(C)(=O)=O)cc1 | -1.2% (inactive)

Reference: PubChem BioAssay AID1220 (Sanford-Burnham Center for Chemical Genomics, 2008)
